# Measured values published in PubChem BioAssay (NCATS).
# Records with an inconclusive call do not appear. Entries that show only a call come without a potency. Active and inactive are the calls of the source. Calls follow the shape of the dose curve; as a rule, active = well fitted cell-killing curve with a large enough effect; inconclusive = small, poorly fitted or top-dose-only effect; inactive = flat fitted curve, though single readings scatter.
# Test: Cell Viability - LYMP2-002 (AID 977);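 also: compound exposure lasted 24 h at 37 °C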
# Details: LYMP2-002 lymphoblastoid cell viability, qHTS; series mostly up to 92.2 µM
# From the text: NIH Chemical Genomics Center [NCGC]
# NIH Molecular Libraries Screening Centers Network [MLSCN]
# National Institutes of Environmental Health Sciences [NIEHS]
# National Toxicology Program [NTP]
# We have developed a 1536-well cell-based assay for quantitative high throughput screening (qHTS) against a number of cell lines to determine in vitro cytotoxicity of small molecules. This particular assay uses a human lymphoblastoid cell line (LYMP2-002) purchased from Coriell Institute for Medical Research.
# NCGC Assay Protocol Summary:
# The CellTiter-Glo luminescent cell viability assay (Promega) is a homogeneous method to measure the number of viable cells in culture. The end point readout of this assay is based on quantitation of intracellular ATP, an indicator of metabolic activity, using the luciferase reaction. Luciferase catalyzes the oxidation of beetle Luciferin to oxyluciferin and light in the presence of ATP. The luminescent signal is proportional to amount of ATP present.
# Using the CellTiter-Glo luminescent cell viability assay, the amount of cellular ATP was measured in the lymphoblastoid cell line with complete culture medium following compound treatment for 24 hours. The assay was performed in opaque white Kalypsys 1536-well plates. In the screen, tetraoctylammonium bromide was used as positive control. Library compounds were measured for their ability to cause acute toxicity in the cell line, as reflected by a decrease in intracellular ATP levels, in a concentration-dependent manner. […] AC50 values were determined from concentration-response data modeled with the standard Hill equation.
# qHTS protocol for CellTiter Glo lymphoblastoid cellular assay
# [Step] [Parameter] [Value] [Description]
# 1. Reagent; 5 uL; 2500 lymphoblastoid cells/well
# 2. Time; 5 hr; 37 C incubation
# 4. Controls; 23 nL; Tetraoctylammonium bromide 6.4pM to 92 uM
# 5. Time; 24 hr; 37 C incubation
# 6. Reagent; 5 uL; CellTiter Glo reagent
# 7. Time; 30 min; Room Temperature
# 8. Detection; Luminescence; Viewlux plate reader
# Keywords: cell viability, cytotoxicity, lymphoblastoid cell line, luminescence, NTPHTS, NTPHTS_NCGC, NIEHS, DSSTox, MLSMR, MLSCN, NIH Roadmap, qHTS, NCGC
# Potency is read from the fitted curve at half-maximal effect.
row,Compound,Potency
1,Cc1ccccc1C=O,inactive
2,O=C(O)c1ccc(Cl)c(Cl)c1,inactive
3,C=CCn1c(=O)n(CC=C)c(=O)n(CC=C)c1=O,inactive
4,CCc1ccccc1,inactive
5,CCCCC(CC)C(=O)O (stereo not given),inactive
6,Cc1ccc(C(C)(C)C)cc1,inactive
7,Cc1ccc(Cl)cc1N,inactive
8,Nc1ccccc1S(=O)(=O)O,inactive
9,O=C1NC(=O)c2cc([N+](=O)[O-])ccc21,inactive
10,C=C(C)C(=O)OCCCCCC,inactive
11,CC(C)=CCl,inactive
12,Nc1nc(CC(=O)O)cs1,inactive
13,O=C1OC(=O)c2cc([N+](=O)[O-])ccc21,inactive
14,CCCOCC(C)O (stereo not given),inactive
15,CC(=O)c1ccccc1[N+](=O)[O-],inactive
16,CCCCCO,inactive
17,CNc1ccccc1,inactive
18,CCCCC/C=C/C=C/C=O,50.1 µM (active)
19,CC(=C/C=C/C(C)=C/C=C/C=C(C)/C=C/C=C(C)/C=C/C(=O)O)/C=C/C(=O)O,inactive
20,CCC1CO1 (stereo not given),inactive

row,Compound,Potency
1,[O-]/[N+](=N\O)c1ccccc1,inactive
2,CC(=O)c1ccc([N+](=O)[O-])cc1,inactive
3,O=P(O)(OCc1ccccc1)OCc1ccccc1,inactive
4,O=Cc1cccc(Br)c1,inactive
5,CC(C)(C)OCC1CO1 (stereo not given),inactive
6,C=CCCCCCCC=C,inactive
7,CCC(C)=O,inactive
8,c1ccc(Oc2ccccc2)cc1,inactive
9,CC(=O)Nc1ccc(N)cc1,inactive
10,CCCCCCCCC/C=C/CC1CC(=O)OC1=O (stereo not given),inactive
11,CCCCOCCOCCOCCCC,inactive
12,CCOC(=O)C(C)C(C)=O (stereo not given),inactive
13,C=CC(=O)NC(C)C,inactive
14,Cc1ccc(C)c(O)c1,inactive
15,C=C(C)C(=O)OCCCCCCCCCC,inactive
16,CC(=O)OC(C)=O,inactive
17,CCCCC(CC)CNCC(CC)CCCC (stereo not given),inactive
18,CC(C)(c1cc(Br)c(OCC(Br)CBr)c(Br)c1)c1cc(Br)c(OCC(Br)CBr)c(Br)c1 (stereo not given),inactive
19,NC(=S)NNC(N)=S,inactive
20,N#CCc1ccccc1[N+](=O)[O-],inactive
